Each structure is given as a SMILES string. In all, about 190,000 compounds went through this assay and about 1,300 (0.68%) were called active. The sample holds actives, similar compounds and a random draw of the others, so the mix is not that of the screen. No stated cut-off is given here; in the data, active means inhibition above about 50%; inactive means the rest.

The target in the experiment is Mannose-6-phosphate isomerase (Homo sapiens) (UniProt P34949). Briefly: human PMI inhibitors, high substrate, primary screen, biochemical, fluorescence intensity, high mannose 6-phosphate (AID 1220). Conditions: recombinant PMI enzyme, coupled fluorescence intensity; at 20 µM; stronger effect = higher value.
Chain of Mannose-6-phosphate isomerase (Homo sapiens) (P34949 whole entry, looked up): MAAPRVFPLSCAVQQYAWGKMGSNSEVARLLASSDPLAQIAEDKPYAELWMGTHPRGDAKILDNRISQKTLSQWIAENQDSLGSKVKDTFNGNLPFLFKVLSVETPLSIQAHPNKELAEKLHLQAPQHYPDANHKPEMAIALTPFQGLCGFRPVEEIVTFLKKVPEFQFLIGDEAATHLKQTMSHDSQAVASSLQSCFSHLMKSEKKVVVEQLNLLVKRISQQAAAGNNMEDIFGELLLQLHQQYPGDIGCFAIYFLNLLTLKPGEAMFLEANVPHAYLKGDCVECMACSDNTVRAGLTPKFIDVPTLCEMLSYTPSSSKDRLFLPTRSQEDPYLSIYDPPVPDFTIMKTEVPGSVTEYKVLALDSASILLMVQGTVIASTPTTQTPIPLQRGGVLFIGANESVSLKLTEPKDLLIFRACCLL
Turning to `COc1ccccc1-n1cnnc1SCC(=O)N1CCN(S(=O)(=O)c2ccccc2)CC1`, the inhibition was 4.9% (inactive).

As for `CCn1c(=O)c(C(=O)CN2CCN(S(=O)(=O)c3ccccc3)CC2)c(N)n(Cc2ccccc2)c1=O`, the inhibition is 0.5% (inactive).

Turning to `COc1ccc2c(c1)CCC1C2=NN(/C(C)=C/C(C)=O)C1c1cccc(F)c1` (stereo not given), the inhibition is 44.4% (inactive).

For `COc1ccc2cc3[n+](cc2c1OC)CCc1cc2c(cc1-3)OCO2`, the inhibition was 33.7% (inactive).

Regarding `Cc1nnc(SCc2ccc(F)cc2)n1NC/C=C/c1ccccc1`, the inhibition is 9.2% (inactive).

Regarding `CCOC(=O)c1c(-c2cccc([N+](=O)[O-])c2)csc1NC(=O)C1CC1`, the inhibition was 40.4% (inactive).

`COC(=O)c1c(NC(=O)CN2C(=O)c3ccccc3C2=O)sc(Cc2ccc3c(c2)OCO3)c1C`: the inhibition was 1.6% (inactive).

`O=C(NCC1CCCCC1)C1CCCN(C(=O)NC2CCCCC2)C1` (stereo not given): the inhibition is -1.6% (inactive).

In the case of `CCC(=O)N1c2ccccc2NC2=C(C(=O)CCC2)C1c1ccc(N(C)C)cc1` (stereo not given), the inhibition was 16.3% (inactive).

As for `O=C(O)c1cc(NCc2c(F)cccc2Cl)ccc1N1CCOCC1`, the inhibition is 2.7% (inactive).

`O=C(/C=C/c1ccccc1)NC1CCS(=O)(=O)C1` (stereo not given): the inhibition is -10.3% (inactive).

`CC1CCN(CCNC(=O)CN(C)S(=O)(=O)c2cccc3nsnc23)CC1`: the inhibition was 0.3% (inactive).

With `O=C(NCCCn1ccnc1)C(Cc1ccc([N+](=O)[O-])cc1)N1C(=O)c2ccccc2C1=O` (stereo not given), the inhibition was -5.8% (inactive).

As for `O=C(NCC1CCCO1)C(=O)NCC(c1ccco1)N1CCN(c2ccccc2)CC1` (stereo not given), the inhibition is -4.7% (inactive).

For `Cc1nc(-c2ccncc2)sc1C(=O)Nc1ccc(Cl)cc1`, the inhibition is 6.1% (inactive).

Regarding `Cc1cccc(C(=O)NCCc2nnc(SCC(=O)Nc3nc(C)cs3)n2C)c1`, the inhibition was 4% (inactive).

In the case of `O=C(Nc1c(F)cc(F)cc1Br)C1CCCO1` (stereo not given), the inhibition was 15.5% (inactive).

For `Cc1ccc(NC(=O)c2ccco2)c(NC(=O)C2CCCO2)c1` (stereo not given), the inhibition is 11.8% (inactive).

With `NC(=O)C1=C[C@H](c2ccc(C(F)(F)F)cc2)C[C@H](OCCCCO)O1`, the inhibition is 53.7% (active).

Regarding `COc1cc(CN2CCN(S(=O)(=O)c3ccc(NC(C)=O)cc3)CC2)cc(OC)c1O`, the inhibition is 50.8% (active).

As to `CC(C)(C)c1ccc(NC(=O)CNC2CCCc3ccccc32)cc1` (stereo not given), the inhibition is -3.2% (inactive).

Turning to `CC(C)(C)NCC(O)COc1ccccc1C(C)(C)C` (stereo not given), the inhibition is 2.5% (inactive).

On to `Cc1ccc2nsnc2c1NS(=O)(=O)c1c(C)ccc2nsnc12`, for which the inhibition is 30.6% (inactive).

Consider `O=C(Nc1ccc2c(c1)CCC2)c1ccccc1F`, for which the inhibition is -3.5% (inactive).

In the case of `CCOc1cc(NC(=S)NCC2CCCO2)c(OCC)cc1NC(=O)c1cccc(C)c1` (stereo not given), the inhibition is 17% (inactive).

With `CC(C)[C@H](NC(=O)c1ccccc1)C(=O)OCc1nnc(-c2ccccc2)o1`, the inhibition was 3.9% (inactive).

On to `COc1cc(CN2CCN(C(=O)CC(C)C)CC2)cc(OC)c1OC`, for which the inhibition is -4.9% (inactive).

`O=C(Nc1ncc(Cc2cccc(Cl)c2Cl)s1)c1ccc([N+](=O)[O-])cc1`: the inhibition is -1% (inactive).

In the case of `Cc1ccc(S(=O)(=O)ON=C2CCN(S(=O)(=O)c3ccccc3)CC2)cc1`, the inhibition is -1% (inactive).

In the case of `O=C(CSc1nnc(-c2cccs2)n1-c1ccccc1)c1ccc2c(c1)OCCO2`, the inhibition is 6.2% (inactive).

With `CC(=O)N(C1=C(N)C(=O)c2ccccc2C1=O)C(C)C`, the inhibition was 54.5% (active).

Take `N#C/C(=C1\C(=O)Nc2c(Cl)cc(Cl)cc21)c1nnc2n1CCCCC2`: the inhibition was 51% (active).

For `CC(C)CNC(=O)COC(=O)c1cc(S(=O)(=O)N(C)C)ccc1N1CCCC1`, the inhibition is 4.7% (inactive).

As for `CCOc1cc(N2CCOCC2)c(OCC)cc1NC(=O)Cc1ccccc1OC`, the inhibition was 51.7% (active).

As to `CCNC(=S)Nc1scc(-c2ccccc2)c1C(=O)OCC`, the inhibition was 52.2% (active).

As for `CCOc1cc(NC(=O)CCl)c(OCC)cc1NC(C)=O`, the inhibition was 20.4% (inactive).

With `COC1=C(c2ccccc2)C(=O)c2ccccc2C1=O`, the inhibition was -57.4% (inactive).

On to `CCOC(=O)c1c(C)oc2ccc(O)cc12`, for which the inhibition was 2.8% (inactive).

Turning to `Cc1ccc(C)c(OCC(=O)N/N=C/c2ccsc2)c1`, the inhibition was 3% (inactive).

Consider `CCCC(=O)NC(c1ccco1)c1cc([N+](=O)[O-])c2cccnc2c1O` (stereo not given), for which the inhibition is 7.9% (inactive).

Turning to `CC(C)CNC(=O)CSc1nc2scc(-c3ccccc3)c2c(=O)[nH]1`, the inhibition is -14.2% (inactive).

As to `COC(=O)C1C(=O)c2c([nH]c(C(=O)OC3CCCC3C)c2C)CC1C` (stereo not given), the inhibition is 12.3% (inactive).

Take `O=c1ccnc(NCCc2ccccc2)[nH]1`: the inhibition is -1.8% (inactive).

Regarding `O=C1CN(C(=O)COC(=O)/C=C/c2ccco2)c2ccccc2N1`, the inhibition is 1.6% (inactive).

For the molecule `O=C(OCC(=O)N1CCCCC1)c1ccccc1SCC(=O)N1CCCCC1`, the inhibition is -4% (inactive).

For `CC(NC(=O)c1cc2ccccc2o1)c1ccccc1` (stereo not given), the inhibition is -9.3% (inactive).

For the molecule `O=[N+]([O-])c1ccc(C[n+]2ccc(Cc3ccccc3)cc2)cc1`, the inhibition was 31.5% (inactive).

Consider `CN(C)CCNC(=O)c1c(O)c2c([nH]c1=O)CCCC2`, for which the inhibition was 15.6% (inactive).

As to `CC(C)(C)c1ccc(C(=O)NNc2cc(N3CCCCC3)nc(N3CCCCC3)n2)cc1`, the inhibition was 18.1% (inactive).

Take `COc1ccc(N2CSC3=C(C#N)C(c4cc(OC)ccc4OC)CC(=O)N3C2)c(OC)c1` (stereo not given): the inhibition was 55.5% (active).

As to `CCc1nc2ccc(C(=O)Nc3ccc(NC(C)=O)cc3)cc2nc1CC`, the inhibition was 7.1% (inactive).

With `CC(C)COCc1ccc(O)c2ncccc12`, the inhibition is 14.9% (inactive).

For the molecule `O=[N+]([O-])c1ccccc1/C=N/n1c(-c2cccnc2)n[nH]c1=S`, the inhibition is 3.5% (inactive).

With `Cc1ccc2c(C)[nH]c(=O)cc2c1`, the inhibition is 8.1% (inactive).

As for `CCOc1ccccc1-n1cnc2cc(C(=O)NCc3ccco3)ccc21`, the inhibition was -4.7% (inactive).

With `CC(C)CCN1CCN(C2CCN(c3ccccc3)CC2)CC1CCO` (stereo not given), the inhibition was 7% (inactive).

Turning to `CCOc1cc(N2CCOCC2)c(OCC)cc1NC(=O)c1ccco1`, the inhibition is 25.1% (inactive).

For `O=C(c1ccccc1F)N1CCN(c2ccc([N+](=O)[O-])c3cccnc23)CC1`, the inhibition was 58.4% (active).

For the molecule `CN(C)CCCN(C(=O)CCc1ccccc1)c1nc2c(F)cccc2s1`, the inhibition was 4% (inactive).

As to `COc1cccc(NC(=O)NC2(C(F)(F)F)Oc3ccccc3O2)c1`, the inhibition is 48.7% (inactive).

A word on the inhibition: it is the change of the read-out against control, counted positive when it falls.

(Values after PubChem BioAssay AID1220 (Sanford-Burnham Center for Chemical Genomics, 2008).)
